In PubChem BioAssay (NCI):
Where “and” joins values, the source holds several entries; their conditions need not be identical. Equal entries are not always repeated. This is part of a sample that, as a whole, favours compounds with a hit. Of some 79,000 tested, about 15% had one in any assay. Calls of active or inactive are those of the source. Rule as the data show it: active = growth inhibition above about 70%; inactive = the rest.

Columns and labels:
[1] = NCI Yeast Anticancer Drug Screen. Data for the rad52 strain (AID 147);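 also: 0% = growth of vehicle-treated control cultures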; settings: S. cerevisiae rad52 mutant growth inhibition, active compounds read high
In short: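 Compounds are applied to a genetically defined yeast strain lacking normal DNA damage repair, and inhibition of growth is expressed relative to cultures given vehicle only.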

[2] = NCI Yeast Anticancer Drug Screen. Data for the wt1 strain (AID 149);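 also: 0% = growth of vehicle-treated wt1 cultures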; settings: S. cerevisiae wt1 strain (SPY 50644) growth inhibition, active compounds read high
In short: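 The wt1 strain was treated with compounds, and growth was compared with vehicle-treated cultures to give inhibition.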

[3] = NCI Yeast Anticancer Drug Screen. Data for the rad50EPP+ strain (AID 151);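 also: 0% = growth of vehicle-treated control cultures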; settings: S. cerevisiae rad50 mutant strain, active compounds read high
In short: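 Compounds were applied to the rad50EPP+ yeast strain, which bears a defined DNA repair alteration, and growth inhibition was determined relative to vehicle-treated cultures.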

[4] = NCI Yeast Anticancer Drug Screen. Data for the mgt1 strain (AID 153); settings: S. cerevisiae mgt1 mutant growth inhibition, active compounds read high
In short: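 Strain: mgt1 yeast, one of a set carrying defined DNA damage repair or cell cycle control alterations. Compound-treated growth compared with vehicle.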

[5] = NCI Yeast Anticancer Drug Screen. Data for the rad50 strain (AID 155);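 also: 0% = growth of vehicle-only cultures of the same strain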; settings: S. cerevisiae rad50 strain growth inhibition, active compounds read high
In short: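 Cells are treated with compound, grown, and their growth is then scored against vehicle-only cultures of the same repair-deficient yeast strain.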

[6] = NCI Yeast Anticancer Drug Screen. Data for the mec2-1 strain (AID 157); settings: S. cerevisiae mec2-1 strain, active compounds read high
In short: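 Strain: mec2-1 (DNA repair/cell cycle alteration). Compound exposure, then growth measured; inhibition expressed relative to vehicle.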

[7] = NCI Yeast Anticancer Drug Screen. Data for the rad14 strain (AID 159);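 also: 0% = growth of vehicle-treated control cultures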; settings: S. cerevisiae rad14 strain growth inhibition, active compounds read high
In short: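 Readout: yeast growth inhibition, referenced to vehicle-only cultures. Strain bears a defined alteration in DNA damage repair.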

[8] = NCI Yeast Anticancer Drug Screen. Data for the sgs1 mgt1 strain (AID 161);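 also: 0% = growth of cultures given vehicle only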; settings: S. cerevisiae sgs1 mgt1 strain, active compounds read high
In short: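 Mutant yeast exposed to compound; growth scored against vehicle-only wells.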

[9] = NCI Yeast Anticancer Drug Screen. Data for the CLN2oe strain (AID 163);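 also: 0% = growth of vehicle-only control cultures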; settings: S. cerevisiae CLN2oe strain, active compounds read high
In short: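 Growth of a genetically modified yeast strain is measured after compound exposure and compared with cultures given vehicle alone.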

[10] = NCI Yeast Anticancer Drug Screen. Data for the cln2 rad14 strain (AID 165);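 also: 0% = growth equal to vehicle treated cultures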; settings: S. cerevisiae cln2 rad14 strain, active compounds read high
In short: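 Compounds are applied to the cln2 rad14 yeast strain, and growth is then compared with that of vehicle-treated cultures to give inhibition.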

[11] = NCI Yeast Anticancer Drug Screen. Data for the bub3 strain (AID 167); settings: S. cerevisiae bub3 mutant strain, active compounds read high
In short: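 Part of a panel of yeast mutants defective in DNA damage repair or cell cycle regulation. Each strain is grown with compound, and inhibition is calculated relative to solvent-treated cultures.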

[12] = NCI Yeast Anticancer Drug Screen. Data for the wt2 strain (AID 169);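 also: 0% = growth of vehicle-treated yeast cultures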; settings: S. cerevisiae wt2 strain growth inhibition, active compounds read high
In short: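 This strain belongs to a panel of yeast strains with defined genetic alterations in DNA damage repair or cell cycle control. Compounds are applied, and growth inhibition is measured against vehicle-treated cultures.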

[13] = NCI Yeast Anticancer Drug Screen. Data for the mlh1 strain (AID 171);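 also: 0% = growth of vehicle-treated control cultures of the same strain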; settings: S. cerevisiae mlh1 strain growth inhibition, active compounds read high
In short: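 Growth of the mutant yeast strain after compound exposure, expressed as inhibition relative to vehicle-only controls.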

[14] = NCI Yeast Anticancer Drug Screen. Data for the sgs1 strain (AID 173);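 also: 0% = growth of vehicle-only control cultures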; settings: S. cerevisiae sgs1 mutant, active compounds read high
In short: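 Growth of a yeast strain bearing a defined genetic alteration is measured after compound treatment. Inhibition is expressed relative to vehicle-only controls.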

[15] = NCI Yeast Anticancer Drug Screen. Data for the mlh1 rad18 strain (AID 175); settings: S. cerevisiae mlh1 rad18 strain growth inhibition, active compounds read high
In short: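 Read-out is yeast growth inhibition, calculated against vehicle-only controls. The compound was applied to a strain engineered with DNA damage repair alterations.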

[16] = NCI Yeast Anticancer Drug Screen. Data for the rad18 strain (AID 177); settings: S. cerevisiae rad18 mutant growth inhibition, active compounds read high
In short: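 Growth of the mutant yeast strain after compound exposure, normalised to vehicle-only cultures.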

[17] = at 5.0 µM (retest, dose inferred, filed as 0.5)
[18] = at 50.0 µM (retest, dose inferred, filed as 5.0)

Measured: growth inhibition

N#CC(C#N)=Cc1ccc(C#N)cc1
active: [5]; [18] 90% | [15]; [18] 76%
inactive: [1]; at 1.2 µM 0% | [1]; at 3.7 µM -4% | [1]; at 11.0 µM -1% | [1]; at 33.0 µM 0% | [1]; at 100.0 µM 11% | [2]; at 1.2 µM -2% | [2]; at 3.7 µM -2% | [2]; at 11.0 µM -3% | [2]; at 33.0 µM -2% | [2]; at 100.0 µM 3% | [3]; at 1.2 µM -2% | [3]; at 3.7 µM -2% | [3]; at 11.0 µM 0% | [3]; at 33.0 µM 0% | [3]; at 100.0 µM 0% | [4]; at 1.2 µM -2% | [4]; at 3.7 µM -2% | [4]; at 11.0 µM 0% | [4]; at 33.0 µM -3% | [4]; at 100.0 µM 1% | [5]; at 1.2 µM 1% | [5]; at 3.7 µM -4% | [5]; [17] -109% | [5]; at 11.0 µM 2% | [5]; at 33.0 µM 10% | [5]; at 50.0 µM -6.65% and 24.1% | [5]; at 100.0 µM 9% | [6]; at 1.2 µM 3% | [6]; at 3.7 µM 0% | [6]; [17] -47% | [6]; at 11.0 µM 6% | [6]; at 33.0 µM 3% | [6]; [18] 15% | [6]; at 50.0 µM -8.25% and 5.55% | [6]; at 100.0 µM 7% | [7]; at 1.2 µM 1% | [7]; at 3.7 µM 1% | [7]; at 11.0 µM 2% | [7]; at 33.0 µM 6% | [7]; at 100.0 µM 16% | [8]; [17] -56% | [8]; [18] 62% | [8]; at 50.0 µM -16.8% and -0.4% | [9]; at 1.2 µM -4% | [9]; at 3.7 µM -2% | [9]; at 11.0 µM 1% | [9]; at 33.0 µM 0% | [9]; at 100.0 µM 11% | [10]; [17] -60% | [10]; [18] -7% | [10]; at 50.0 µM 50.4% and 4.05% | [11]; at 1.2 µM -4% | [11]; at 3.7 µM -8% | [11]; [17] -65% | [11]; at 11.0 µM -7% | [11]; at 33.0 µM -7% | [11]; [18] 51% | [11]; at 50.0 µM -0.75% and 31.1% | [11]; at 100.0 µM 7% | [12]; at 1.2 µM -1% | [12]; at 3.7 µM -1% | [12]; at 11.0 µM -1% | [12]; at 33.0 µM 1% | [12]; at 100.0 µM 5% | [13]; at 1.2 µM 8% | [13]; at 3.7 µM -4% | [13]; at 11.0 µM -1% | [13]; at 33.0 µM 1% | [13]; at 100.0 µM 2% | [14]; at 1.2 µM -1% | [14]; at 3.7 µM -2% | [14]; at 11.0 µM -2% | [14]; at 33.0 µM -2% | [14]; at 100.0 µM 14% | [15]; [17] -109% | [15]; at 50.0 µM -24.6% and 16.7% | [16]; at 1.2 µM -1% | [16]; at 3.7 µM -1% | [16]; at 11.0 µM -1% | [16]; at 33.0 µM 0% | [16]; at 100.0 µM 9%

c1cc2c(cc1C1OC[C@H]3[C@@H](c4ccc5c(c4)OCO5)OC[C@@H]13)OCO2 (stereo partly specified)
inactive: [1]; at 1.2 µM -9% | [1]; at 3.7 µM -16% | [1]; at 11.0 µM -3% | [1]; at 33.0 µM -1% | [1]; at 100.0 µM -6% | [2]; at 1.2 µM -1% | [2]; at 3.7 µM -6% | [2]; at 11.0 µM 1% | [2]; at 33.0 µM -20% | [2]; at 100.0 µM -8% | [3]; at 1.2 µM -7% | [3]; at 3.7 µM -16% | [3]; at 11.0 µM 3% | [3]; at 33.0 µM 16% | [3]; at 100.0 µM 2% | [4]; at 1.2 µM -4% | [4]; at 3.7 µM -9% | [4]; at 11.0 µM -2% | [4]; at 33.0 µM -5% | [4]; at 100.0 µM -5% | [5]; at 1.2 µM -16% | [5]; at 3.7 µM -19% | [5]; [17] 2% | [5]; at 11.0 µM -16% | [5]; at 33.0 µM -22% | [5]; [18] 3% | [5]; at 50.0 µM 15.3% | [5]; at 100.0 µM 8% | [6]; at 1.2 µM -2% | [6]; at 3.7 µM -4% | [6]; [17] 2% | [6]; at 11.0 µM -4% | [6]; at 33.0 µM -5% | [6]; [18] 8% | [6]; at 50.0 µM -0.6% | [6]; at 100.0 µM -1% | [7]; at 1.2 µM 1% | [7]; at 3.7 µM 6% | [7]; at 11.0 µM 17% | [7]; at 33.0 µM 26% | [7]; at 100.0 µM 28% | [8]; [17] 7% | [8]; [18] 20% | [8]; at 50.0 µM 60% | [9]; at 1.2 µM -7% | [9]; at 3.7 µM -9% | [9]; at 11.0 µM -10% | [9]; at 33.0 µM -9% | [9]; at 100.0 µM -7% | [10]; [17] -2% | [10]; [18] -8% | [10]; at 50.0 µM 10.8% | [11]; at 1.2 µM 14% | [11]; at 3.7 µM 26% | [11]; at 11.0 µM 37% | [11]; at 33.0 µM 46% | [11]; at 100.0 µM 39% | [12]; at 1.2 µM -1% | [12]; at 3.7 µM 2% | [12]; at 11.0 µM 7% | [12]; at 33.0 µM 24% | [12]; at 100.0 µM 12% | [13]; at 1.2 µM -16% | [13]; at 3.7 µM -8% | [13]; at 11.0 µM -8% | [13]; at 33.0 µM -8% | [13]; at 100.0 µM -6% | [14]; at 1.2 µM -16% | [14]; at 3.7 µM -11% | [14]; at 11.0 µM 3% | [14]; at 33.0 µM 9% | [14]; at 100.0 µM 15% | [15]; [17] 7% | [15]; [18] 17% | [15]; at 50.0 µM 27.6% | [16]; at 1.2 µM -10% | [16]; at 3.7 µM -6% | [16]; at 11.0 µM -4% | [16]; at 33.0 µM -8% | [16]; at 100.0 µM -11%
active: [11]; [17] 70% | [11]; [18] 83% | [11]; at 50.0 µM 75.8%
